Several values for one entry are separate records, joined by “and”; a condition that tells them apart may be missing. Equal values may be shown once. Results filed as inconclusive are left out. Unmarked numbers belong to inactive results. Activity calls are given as the source filed them. Calls come from the whole dose curve.
These molecules were tested against Cytochrome P450 1A2 (Homo sapiens) (UniProt P05177) (assay: p450-cyp1a2 (AID 410;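 for activity change, negative = inhibition: -100% = full effect of reference inhibitor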)). Details: recombinant CYP1A2, luciferin-ME demethylation, luminescence; series mostly up to 57 µM; activity change, negative = inhibition: at the top concentration.
Method: The P450 gene superfamily is involved in metabolism and the clearance of xenobiotics. This assay used human CYP1A2 to measure the demethylation of luciferin 6' methyl ether (Luciferin-ME; Promega-Glo) to luciferin. The luciferin is then measured by luminescence after the addition of a luciferase detection regeant. Luciferin-ME concentration in the assay was equal to its Km for CYP1A2.
NCGC Assay Protocol Summary:
Two uL of enzyme and substrate mix (final concentrations: 20nM CYP1A2, 100uM Luciferin-ME, 100mM KPO4) were dispensed into a white, solid bottom 1536-well microtiter plate. 23nL of compound was transferred by a pin tool. The plate was incubated at room temperature for 10 min. Two uL of an NADPH regeneration solution (Promega supplied reagent) was dispensed and the reaction was allowed to continue for 60 min at room temperature. Then the reaction was stopped by reconstituted detection reagent. After another 20 min of incubation the plate was read on the ViewLux (Perkin Elmer) at 60 sec exposure and 2x2 binning. This protocol was carried out with Promega-Glo reagents and further information can be found at http://www.promega.com/tbs/tb325/tb325.pdf. Data were normalized to the to AC100 inhibition (57 uM furafylline).
Potency is the fitted concentration of half-maximal effect.

Sequence of Cytochrome P450 1A2 (Homo sapiens) (P05177 whole entry, looked up): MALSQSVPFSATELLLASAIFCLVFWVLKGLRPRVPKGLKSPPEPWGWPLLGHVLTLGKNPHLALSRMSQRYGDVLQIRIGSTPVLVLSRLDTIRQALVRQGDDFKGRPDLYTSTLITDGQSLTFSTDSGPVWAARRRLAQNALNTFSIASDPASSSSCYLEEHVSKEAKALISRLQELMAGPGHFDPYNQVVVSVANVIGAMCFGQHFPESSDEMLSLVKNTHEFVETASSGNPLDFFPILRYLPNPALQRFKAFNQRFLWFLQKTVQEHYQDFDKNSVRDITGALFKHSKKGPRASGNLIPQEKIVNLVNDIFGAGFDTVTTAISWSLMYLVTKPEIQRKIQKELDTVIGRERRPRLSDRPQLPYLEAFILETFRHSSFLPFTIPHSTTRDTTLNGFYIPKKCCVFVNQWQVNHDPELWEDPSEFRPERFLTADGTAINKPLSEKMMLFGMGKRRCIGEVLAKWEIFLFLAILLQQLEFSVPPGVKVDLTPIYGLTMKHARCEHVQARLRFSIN

| SMILES | activity change, negative = inhibition | Potency |
| --- | --- | --- |
| Nc1nc2c(c(=O)[nH]1)N(C=O)[C@H](CNc1ccc(C(=O)N[C@@H](CCC(=O)O)C(=O)O)cc1)CN2 | -1.3% [at 25.6 µM] | – |
| CCN1CCN(C(=O)N[C@H](C(=O)N[C@@H]2C(=O)N3C(C(=O)O)=C(CSc4nnnn4C)CS[C@@H]23)c2ccc(O)cc2)C(=O)C1=O | -9.6% [at 25.6 µM] | – |
| O=c1c(O)c(-c2ccc(O)c(O)c2)oc2cc(O)ccc12 | – | 1.58 µM (active) and 2.51 µM (active) |
| COc1ccc2c(c1OC)C(=O)OC2[C@H]1c2c(cc3c(c2OC)OCO3)CCN1C (stereo not given in full) | – | inactive |
| CC(Oc1ccc(O)cc1)(P(=O)(O)O)P(=O)(O)O | 8.4% | – |
| CN(C)CC[C@H](c1ccc(Cl)cc1)c1ccccn1 | – | inactive |
| CC(C)[C@H](CO)Nc1nc(Nc2cccc(Cl)c2)c2ncn(C(C)C)c2n1 | – | 2 µM (active) and 316 nM (active) |
| CCOC(=O)C1=C(C)NC(=S)NC1c1cccc(O)c1 (stereo not given) | – | 39.8 µM (active) |
| CN(N=O)C(=O)N[C@H]1C(O)OC(CO)[C@@H](O)[C@H]1O (stereo not given in full) | -13.1% | – |
| COc1cc2c(cc1OC)[C@@H]1C(=O)c3ccc4c(c3O[C@@H]1CO2)C=CC(C)(C)O4 | – | 15.8 µM (active) |
